Results on 39 compounds are retold here after PubChem BioAssay (NCI).

The panel holds about 83,000 compounds, 20% with a hit somewhere; the sample as a whole holds those more often.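 48-hour exposure, single concentration, 96-well plates; percent growth endpoint where 0 means no net growth. Active: below 10.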 The source made the active and inactive calls.

The first experiment deals with K-562 leukemia. The experiment is described as follows: NCI-60 one-dose screen, 48 h (100 = growth as untreated, 0 = no growth, -100 = all killed). The conditions noted are these: 10 µM unless noted.
In the case of `CCCSC1=NC2C(N(CC)C(=O)N2CC)N1/N=C/C=C/c1ccccc1[N+](=O)[O-]` (stereo not drawn), the growth is 8.86% (active).
Consider `COC(=O)C1=Nc2ccc(F)cc2/C1=C/c1sc(=S)[nH]c1O`, for which the growth is 8.26% (active).
As to `O=C1c2cc(Br)ccc2Oc2cc([N+](=O)[O-])ccc2N1c1ccc(I)cc1F`, the growth is 101% (inactive).
For `COc1cccc(-c2nn(C)c3sc(C(=O)NCCN4CCN(c5ccccc5F)CC4)cc23)c1`, the growth is -35.5% (active).
The same measure, in the same setting: to `O=S(=O)(c1ccccc1)n1cc2c(c1-c1ccccc1)CCc1sc(Nc3ccccc3)nc1-2` belongs 63.7% (inactive); to `CN1CCN(Cc2ccc(NC(=O)c3cncc(C#Cc4nc(N)nc5[nH]ncc45)c3)cc2C(F)(F)F)CC1`, 4.75% (active); to `Clc1ccc(-c2nnc(COc3ccc(C4=NNC(c5ccco5)C4)cc3)o2)cc1` (stereo not drawn), 80.7% (inactive).
Consider `CC(=O)c1ccc(Cc2ccc(C(C)=O)s2)s1`, for which the growth was 94.1% (inactive).
On to `CCOC(=O)c1cnc2ccc(Cl)cc2c1NCCCN(C)C`, for which the growth was 1.51% (active).
For the compound `CCN1C(=O)N(CC)C2C1NN=c1s/c(=C3\C(=O)N(CC(C)(C)C)c4ccccc43)c(=O)n12` (stereo not drawn), the growth was 4.89% (active).
Still for that read-out and setting: as for `CC(=O)c1ccc2oc(=O)n(Cc3ccc(C#N)cc3)c(=O)c2c1`, the figure is 117% (inactive); as for `O=C1/C(=C/c2cccc(O)c2)COc2ccc(O)cc21`, 7.52% (active); as for `O=C(Nc1nc2c(s1)CCc1c-2c(Br)n(Cc2ccccc2)c1Br)c1ccccc1`, 56.8% (inactive).
Regarding `Nc1n[nH]c2ccc([C@@H]3Nc4ccc5[nH]ncc5c4[C@H]4[C@H]5CCC(C5)[C@H]43)cc12`, the growth is 9.58% (active).
In the case of `CN(C)c1ccc(/C=C/c2ccnc3c(O)cccc23)cc1`, the growth is 5.89% (active).
As for `CCOC(=O)c1cc2c(n1Cc1cccc(OC)c1)-c1oncc1CCC2`, the growth is 10.8% (inactive).
Consider `Cn1nc(C(C)(C)C)cc1NC(=O)Cc1ccc(/C=C2\C(=O)Nc3ccccc32)cc1`, for which the growth is 22.3% (inactive).
Turning to `Cc1c(C(=O)OCCO)cc(-c2ccc(Cl)cc2)n1-c1ccc(Cl)cc1Cl`, the growth is 33% (inactive).
Take `CCC1=C[C@]2(C3CC(=O)N(c4ccccc4)C3=O)CC(C(C)(C)C)C[C@@H]2[C@@H]2C(=O)N(c3ccccc3)C(=O)[C@H]12` (stereo partly drawn): the growth is 83.7% (inactive).
Regarding `Nc1ccc(-c2nn3c(CCC(=O)c4nc5ncccc5[nH]4)nnc3s2)c(O)c1`, the growth is 105% (inactive).
Turning to `CCCCCCc1cc2cc(-c3nc4ccccc4[nH]3)c(=Nc3ccccc3C)oc2cc1O`, the growth is 7.87% (active).
Still for that read-out and setting: as for `COc1ccc(OC)c(N(CCN2C(=O)c3ccccc3C2=O)C(=O)CCl)c1`, the figure is 102% (inactive).
Same read-out and setting: to `COc1ccc(C)c2sc(N(Cc3cccnc3)C(=O)c3ccc(C#N)cc3)nc12` belongs 4.61% (active); to `O=C(/C=C/c1ccccn1)c1ccc(OCc2nnc(-c3ccc(Cl)cc3)o2)cc1`, -28.1% (active).
Regarding `COc1ccc(C2C3=C(COC3=O)N(CCO)c3cc4c(cc32)CCC4)cc1` (stereo not drawn), the growth is 24% (inactive).
As for `CN(C)/C=C1\SC(=Nc2ccc(Cl)cc2)NC1=O`, the growth is 101% (inactive).
In the case of `c1ccc(CNc2nc(Nc3ccccc3)nc3ccccc23)cc1`, the growth was 33.6% (inactive).
The same measure, in the same setting: to `COc1ccc2c(c1)C=C1CSCC3=Cc4cc(OC)ccc4OC13O2` belongs 11% (inactive).
Same read-out and setting: to `COc1ccc(C(O)(CCC(C)C)C(CN2CCOCC2)c2ccc(Cl)cc2)cc1` (stereo not drawn) belongs 15.3% (inactive); to `COC(=O)[C@H]1CCCN1C(=O)[C@H]1CCCN1C(=O)[C@H](Cc1c[nH]c2ccccc12)NC(=S)Nc1cc(C(F)(F)F)cc(C(F)(F)F)c1`, 34.7% (inactive).
As for `CCn1c(Cc2ccccc2Nc2c(Cl)cccc2Cl)nnc1SCC(=O)NN1C(=O)/C(=C/c2cccc(OC)c2OC)SC1=S`, the growth was 89.7% (inactive).
`CCCC(c1nnnn1C1CCCCC1)N1CCN(C(=O)c2ccco2)CC1` (stereo not drawn): the growth was 9.87% (active).
In the case of `C1=CC2(C=C1)OC21CCC2(C=CC3(C2)OC3C2CCCCC2)CC1` (stereo not drawn), the growth was 113% (inactive).
Take `O=C(NC1CCN(Cc2ccccc2)CC1)c1cc(C(=O)NC2CCN(Cc3ccccc3)CC2)cc(C(=O)NC2CCN(Cc3ccccc3)CC2)c1`: the growth was 64.6% (inactive).
Regarding `COc1cc(-c2c3c(c(Br)n2Cc2ccccc2)-c2nc(N)sc2CC3)cc(OC)c1OC`, the growth was 47.7% (inactive).
With `NC(CCc1nc2ccccc2c(=O)[nH]1)C(=O)O` (stereo not drawn), the growth was 96.7% (inactive).
Take `Nc1no[n+]([O-])c1-c1nnc2c(n1)-c1ccccc1C2=O`: the growth was -14.9% (active).
Take `CCOc1ccc(-c2nonc2NC(=O)c2cccc(C)c2)cc1OCC`: the growth was 11% (inactive).
Consider `Cc1ccc(OCCCCCCNCCO)c(C)c1`, for which the growth was 6.98% (active).

Another experiment relates to MALME-3M melanoma. The experiment is described as above. The conditions noted are these: 10 µM unless noted.
Consider `CCCSC1=NC2C(N(CC)C(=O)N2CC)N1/N=C/C=C/c1ccccc1[N+](=O)[O-]` (stereo not drawn), for which the growth was 74.3% (inactive).
Turning to `COC(=O)C1=Nc2ccc(F)cc2/C1=C/c1sc(=S)[nH]c1O`, the growth is 60.8% (inactive).
On to `O=C1c2cc(Br)ccc2Oc2cc([N+](=O)[O-])ccc2N1c1ccc(I)cc1F`, for which the growth was 99.8% (inactive).
Consider `COc1cccc(-c2nn(C)c3sc(C(=O)NCCN4CCN(c5ccccc5F)CC4)cc23)c1`, for which the growth is -87% (active).
On to `O=S(=O)(c1ccccc1)n1cc2c(c1-c1ccccc1)CCc1sc(Nc3ccccc3)nc1-2`, for which the growth was 105% (inactive).
On the same count and under the same terms, to `CN1CCN(Cc2ccc(NC(=O)c3cncc(C#Cc4nc(N)nc5[nH]ncc45)c3)cc2C(F)(F)F)CC1` belongs 68.6% (inactive).
For the compound `Clc1ccc(-c2nnc(COc3ccc(C4=NNC(c5ccco5)C4)cc3)o2)cc1` (stereo not drawn), the growth is 109% (inactive).
With `CC(=O)c1ccc(Cc2ccc(C(C)=O)s2)s1`, the growth was 106% (inactive).
`CCOC(=O)c1cnc2ccc(Cl)cc2c1NCCCN(C)C`: the growth is -6.52% (active).
Take `CCN1C(=O)N(CC)C2C1NN=c1s/c(=C3\C(=O)N(CC(C)(C)C)c4ccccc43)c(=O)n12` (stereo not drawn): the growth is 71.3% (inactive).
On to `CC(=O)c1ccc2oc(=O)n(Cc3ccc(C#N)cc3)c(=O)c2c1`, for which the growth was 96.9% (inactive).
On to `O=C1/C(=C/c2cccc(O)c2)COc2ccc(O)cc21`, for which the growth was 78.6% (inactive).
As for `O=C(Nc1nc2c(s1)CCc1c-2c(Br)n(Cc2ccccc2)c1Br)c1ccccc1`, the growth is -16.2% (active).
For the compound `Nc1n[nH]c2ccc([C@@H]3Nc4ccc5[nH]ncc5c4[C@H]4[C@H]5CCC(C5)[C@H]43)cc12`, the growth is 52.2% (inactive).
As to `CN(C)c1ccc(/C=C/c2ccnc3c(O)cccc23)cc1`, the growth is -2.62% (active).
For the compound `CCOC(=O)c1cc2c(n1Cc1cccc(OC)c1)-c1oncc1CCC2`, the growth is -0.828% (active).
On to `Cn1nc(C(C)(C)C)cc1NC(=O)Cc1ccc(/C=C2\C(=O)Nc3ccccc32)cc1`, for which the growth was 58% (inactive).
For the compound `Cc1c(C(=O)OCCO)cc(-c2ccc(Cl)cc2)n1-c1ccc(Cl)cc1Cl`, the growth was 76.2% (inactive).
Still for that read-out and setting: as for `CCC1=C[C@]2(C3CC(=O)N(c4ccccc4)C3=O)CC(C(C)(C)C)C[C@@H]2[C@@H]2C(=O)N(c3ccccc3)C(=O)[C@H]12` (stereo partly drawn), the figure is 91.5% (inactive); as for `Nc1ccc(-c2nn3c(CCC(=O)c4nc5ncccc5[nH]4)nnc3s2)c(O)c1`, 93% (inactive).
With `CCCCCCc1cc2cc(-c3nc4ccccc4[nH]3)c(=Nc3ccccc3C)oc2cc1O`, the growth is -29.3% (active).
With `COc1ccc(OC)c(N(CCN2C(=O)c3ccccc3C2=O)C(=O)CCl)c1`, the growth is -36.4% (active).
As for `COc1ccc(C)c2sc(N(Cc3cccnc3)C(=O)c3ccc(C#N)cc3)nc12`, the growth is -15.2% (active).
Still for that read-out and setting: to `O=C(/C=C/c1ccccn1)c1ccc(OCc2nnc(-c3ccc(Cl)cc3)o2)cc1` belongs 60.4% (inactive); to `COc1ccc(C2C3=C(COC3=O)N(CCO)c3cc4c(cc32)CCC4)cc1` (stereo not drawn), 64.7% (inactive); to `CN(C)/C=C1\SC(=Nc2ccc(Cl)cc2)NC1=O`, 103% (inactive).
Take `c1ccc(CNc2nc(Nc3ccccc3)nc3ccccc23)cc1`: the growth is -7.75% (active).
As for `COc1ccc2c(c1)C=C1CSCC3=Cc4cc(OC)ccc4OC13O2`, the growth was 45.2% (inactive).
As to `COc1ccc(C(O)(CCC(C)C)C(CN2CCOCC2)c2ccc(Cl)cc2)cc1` (stereo not drawn), the growth is 39.2% (inactive).
The same measure, in the same setting: to `COC(=O)[C@H]1CCCN1C(=O)[C@H]1CCCN1C(=O)[C@H](Cc1c[nH]c2ccccc12)NC(=S)Nc1cc(C(F)(F)F)cc(C(F)(F)F)c1` belongs 70.5% (inactive).
Turning to `CCn1c(Cc2ccccc2Nc2c(Cl)cccc2Cl)nnc1SCC(=O)NN1C(=O)/C(=C/c2cccc(OC)c2OC)SC1=S`, the growth was 97.1% (inactive).
On to `CCCC(c1nnnn1C1CCCCC1)N1CCN(C(=O)c2ccco2)CC1` (stereo not drawn), for which the growth is 53.2% (inactive).
The same measure, in the same setting: as for `C1=CC2(C=C1)OC21CCC2(C=CC3(C2)OC3C2CCCCC2)CC1` (stereo not drawn), the figure is 108% (inactive); as for `O=C(NC1CCN(Cc2ccccc2)CC1)c1cc(C(=O)NC2CCN(Cc3ccccc3)CC2)cc(C(=O)NC2CCN(Cc3ccccc3)CC2)c1`, 77.9% (inactive).
As for `COc1cc(-c2c3c(c(Br)n2Cc2ccccc2)-c2nc(N)sc2CC3)cc(OC)c1OC`, the growth was 81% (inactive).
On the same count and under the same terms, to `NC(CCc1nc2ccccc2c(=O)[nH]1)C(=O)O` (stereo not drawn) belongs 104% (inactive).
Still for that read-out and setting: to `Nc1no[n+]([O-])c1-c1nnc2c(n1)-c1ccccc1C2=O` belongs 64% (inactive); to `CCOc1ccc(-c2nonc2NC(=O)c2cccc(C)c2)cc1OCC`, 59.6% (inactive).
As to `Cc1ccc(OCCCCCCNCCO)c(C)c1`, the growth was -0.226% (active).
